Assay results taken from the supplement of paper PMC3334620.
Whole data set: some 33,000 sequences, median “E-score (-0.5 to 0.5)” near -0.011, cut for the highest 2% near 0.28. The entries come from a sample that favours the highest values as a whole.

Target: T1, Gcr1 (UniProt P07261)
T1 sequence: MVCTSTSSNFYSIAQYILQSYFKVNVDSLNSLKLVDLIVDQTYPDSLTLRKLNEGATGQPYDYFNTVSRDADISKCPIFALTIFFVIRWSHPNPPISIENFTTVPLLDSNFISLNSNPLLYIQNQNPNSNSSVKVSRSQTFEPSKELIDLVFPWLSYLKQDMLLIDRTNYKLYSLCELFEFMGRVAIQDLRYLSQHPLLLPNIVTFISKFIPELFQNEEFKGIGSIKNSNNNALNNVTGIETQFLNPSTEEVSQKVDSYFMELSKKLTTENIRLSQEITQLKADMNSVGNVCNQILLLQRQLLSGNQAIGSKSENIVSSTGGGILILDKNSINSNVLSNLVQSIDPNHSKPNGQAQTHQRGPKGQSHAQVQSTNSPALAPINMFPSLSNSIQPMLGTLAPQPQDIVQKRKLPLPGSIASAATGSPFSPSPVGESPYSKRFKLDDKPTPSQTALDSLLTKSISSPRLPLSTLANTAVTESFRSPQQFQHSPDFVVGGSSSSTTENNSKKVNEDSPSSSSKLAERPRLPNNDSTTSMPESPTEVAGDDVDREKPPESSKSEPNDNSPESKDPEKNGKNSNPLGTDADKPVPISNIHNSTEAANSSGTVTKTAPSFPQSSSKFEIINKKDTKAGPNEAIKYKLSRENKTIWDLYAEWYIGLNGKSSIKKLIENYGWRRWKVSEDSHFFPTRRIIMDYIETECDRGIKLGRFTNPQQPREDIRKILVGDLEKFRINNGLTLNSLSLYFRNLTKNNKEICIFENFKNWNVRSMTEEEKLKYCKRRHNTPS
Test: PBM E-score (8-mer binding enrichment) (E-score (-0.5 to 0.5)); higher = stronger / more preferred TF binding
Conditions: protein concentration: 100 nM; construct: GST-full length
Description: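 Universal 'all 10-mer' protein binding microarrays (Agilent AMADID 015681) probed with GST-tagged S. cerevisiae TFs (full-length or DBD) made by in vitro transcription/translation (PURExpress), about 100-200 nM. Bound TF was detected with fluorescent anti-GST. Each ungapped 8-mer (which stands for itself and its reverse complement) is scored by the PBM enrichment score (E-score), a modified Wilcoxon-Mann-Whitney statistic from -0.5 to +0.5, computed with the Universal PBM Analysis Suite. Scale: above 0.35 generally sequence-specific binding.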

| Sequence | PBM E-score |
| --- | --- |
| AACATTTC | -0.0184 |
| AGCGTCTC | 0.22 |
| GAGGATGA | -0.0555 |
| GAGAAGCA | 0.111 |
| GGGGCACA | -0.0447 |
| AGGAACCA | 0.203 |
| AATACAAT | -0.0331 |
| CGCAGCCG | 0.0939 |
| AGGCTTGG | 0.0323 |
| GCCAAGAA | 0.124 |
| AGACGCCG | 0.421 |
| CCTTCCAG | 0.0686 |
| GATGCGGC | 0.299 |
| AAGCCCGA | 0.0664 |
| AATCCGTC | -0.0275 |
| AGGGATCG | -0.151 |
| ATTCCTAG | -0.0289 |
| ACGGCTTC | 0.238 |
| AACCATAG | -0.00302 |
| AGCAGCCG | 0.285 |
| AGGCTGCA | -0.0233 |
| GTACTGGA | 0.235 |
| CGGCGCCC | 0.359 |
| AGTTCCCA | 0.22 |
| ACCCTCCG | -0.333 |

| Sequence | PBM E-score |
| --- | --- |
| CGCTAGTC | -0.153 |
| GACGCCTC | 0.282 |
| ATGGATGG | -0.034 |
| CTCGGTAA | -0.22 |
| ATGGATCC | 0.278 |
| ACCCACTG | 0.147 |
| GGCACTCA | -0.189 |
| CTGGTTGC | 0.288 |
| AGACGGAG | -0.0738 |
| AGAAGCTA | 0.338 |
| CGGCAACC | 0.29 |
| GGGGTCCA | 0.0846 |
| CCACCGCC | -0.0958 |
| GACTGTCA | -0.154 |
| CTGTGGCA | 0.0358 |
| CGCATAAA | 0.0544 |
| AGCGCCTA | 0.164 |
| AAACCAGA | 0.0613 |
| CTTTTGAA | 0.1 |
| CGGCTCCA | 0.0712 |
| CGATGGGC | -0.0735 |
| CGGTGCAC | -0.105 |
| GAACAACC | -0.0951 |
| CAATAGCG | 0.025 |
| GAGCACAC | -0.271 |

| Sequence | PBM E-score |
| --- | --- |
| ACCCAGGT | 0.0419 |
| TCCCTACA | 0.00308 |
| ACACCTTA | 0.0539 |
| ACAAGAAG | 0.415 |
| CGGCTCAA | 0.00705 |
| GACTTCAA | -0.0566 |
| GGCGTCCC | 0.362 |
| AGATGCCC | 0.108 |
| TGATATCA | 0.0841 |
| AATCGCAA | 0.0343 |
| GCGCAGAC | -0.167 |
| CTGGAACA | -0.0357 |
| AGGGATTG | 0.0467 |
| AGGAAGTG | 0.213 |
| AGAGTCCC | 0.0617 |
| TACCCGGA | -0.0492 |
| CTACTATC | 0.146 |
| TCTTCTAA | 0.329 |
| AGTCTCCA | 0.0915 |
| AGAGCATG | -0.0857 |
| CCTTCTAC | 0.0671 |
| ACGGTGTC | -0.168 |
| GACTGGCC | -0.151 |
| GCTTCGTA | 0.329 |
| CAATCTGG | -0.0284 |

| Sequence | PBM E-score |
| --- | --- |
| GCCAAAAA | 0.288 |
| ACTTCTTA | 0.104 |
| GCAGCCAC | 0.383 |
| CGCGTCCC | 0.0398 |
| GGGCGCTA | 0.32 |
| AGGCAATC | -0.245 |
| CCCATTTA | 0.293 |
| ATTGGGGC | 0.124 |
| AACGTCTT | 0.158 |
| AAAAGACG | 0.131 |
| ACGGAGCT | -0.175 |
| ACTCATAA | -0.0566 |
| AGATGACG | -0.0775 |
| ACCGGAAG | 0.303 |
| AGGTTTTC | 0.0618 |
| AAGCGTCC | 0.323 |
| GCACCATA | 0.228 |
| CATTCGGA | 0.00656 |
| ACCAGATA | 0.0838 |
| ATGGCTTG | -0.236 |
| ACGCAGAT | 0.151 |
| GCTTCCAC | 0.42 |
| AGCAGCTC | 0.16 |
| TCCTCTAA | 0.282 |
| CCTTCCCC | -0.122 |

| Sequence | PBM E-score |
| --- | --- |
| CGGACGCC | 0.416 |
| CACAGAGG | -0.185 |
| GTCGCCTA | 0.0571 |
| AAAGCTGC | -0.123 |
| ATAGAGAA | -0.111 |
| CGAACACC | -0.135 |
| ATTAGGCC | -0.116 |
| ATAAGAAG | 0.381 |
| CAACCCAG | 0.00319 |
| ACATACTG | 0.0904 |
| TATGAAGA | 0.0942 |
| AAATTGTG | -0.0559 |
| CCTCCCCG | 0.0903 |
| CACTCCAG | 0.0875 |
| ACACTGGT | 0.035 |
| CGAGACAG | -0.0925 |
| CCACCCTA | 0.0045 |
| CGCAGGCG | 0.00025 |
| CAAGTTCG | -0.0211 |
| ACTGGTCC | -0.314 |
| ACATCCAG | 0.251 |
| CAACTTCG | 0.107 |
| CCTGTATA | 0.2 |
| GAATTTCC | 0.082 |
| ATGCCGGA | 0.215 |

| Sequence | PBM E-score |
| --- | --- |
| CAGAAGAA | 0.212 |
| CCGCATCG | -0.0819 |
| ATTTGGAG | 0.0526 |
| ACAGGATC | 0.197 |
| GAGCCCCA | 0.169 |
| CGTCCAAG | -0.0458 |
| GGAATCTA | 0.357 |
| TAGACCTA | -0.0537 |
| TCCAAAAA | 0.253 |
| GAAGCGTC | 0.268 |
| CGGGGTGC | 0.226 |
| AAAGCCTC | -0.0619 |
| AGCTGCCC | 0.217 |
| GCAGCTGC | 0.249 |
| GGACGTCC | 0.291 |
| ACTTCCAA | 0.303 |
| CATTAAAA | 0.306 |
| CCTCTCGC | -0.0389 |
| CAAAATTG | 0.0415 |
| GAAGCCTC | 0.283 |
| CGGGCACA | -0.0928 |
| AGGTAAAG | -0.112 |
| CCCTCCGG | -0.0226 |
| CTAAGGCC | 0.046 |
| AAACAAGG | 0.16 |

| Sequence | PBM E-score |
| --- | --- |
| CATTTTAA | 0.252 |
| AGACGCAT | 0.231 |
| AATTTGAG | 0.137 |
| GCGGCGGA | 0.0513 |
| GTATGCGA | 0.291 |
| AGCTCGCG | -0.0019 |
| GCTGTAGA | -0.0143 |
| CTTAGATA | 0.0548 |
| GAGTACCC | -0.0644 |
| GCAGCAGC | 0.307 |
| ATGGCTGC | 0.168 |
| ACGTTGCA | -0.015 |
| AAGGAATC | 0.26 |
| ACCGGATA | 0.00906 |
| GGATGCCA | 0.454 |
| ACAAGAAA | 0.155 |
| GTTAAAAC | -0.0162 |
| AGGTTCCG | 0.205 |
| AAAAGTAT | -0.0691 |
| ACAGCAGA | -0.0557 |
| ATAGAGGA | 0.346 |
| GGGACCTA | 0.0741 |
